About 83,000 compounds went through this panel and 20% of them were active in at least one assay; those are over-represented in the sample as a whole.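 Each cell line was grown in a 96-well plate and treated with one concentration of compound for 48 hours. Values below 10 were considered active.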 Unmarked numbers belong to inactive results. Active and inactive are the calls of the source.
What was measured:
Experiment in all cases: NCI-60 one-dose screen, 48 h (100 = growth as untreated, 0 = no growth, -100 = all killed)
Settings in all cases: 10 µM unless noted
[1] = test system: NCI-H23 lung
[2] = test system: NCI-H226 lung
[3] = test system: NCI-H322M lung
[4] = test system: HOP-62 NSCLC
[5] = test system: NCI-H460 lung
[6] = test system: HOP-92 NSCLC
[7] = test system: NCI-H522 lung
[8] = test system: A549/ATCC NSCLC
[9] = test system: 786-0 renal
[10] = test system: COLO 205 colon

| Compound | growth [1] | growth [2] | growth [3] | growth [4] | growth [5] | growth [6] | growth [7] | growth [8] | growth [9] | growth [10] |
| --- | --- | --- | --- | --- | --- | --- | --- | --- | --- | --- |
| NC(=O)c1ccc(-c2c3ccccc3cc3c2ccc2ccccc23)cc1 | 70.7% | 65.6% | 80.1% | 65.7% | 29.9% | 76.4% | -20.6% (active) | 63.1% | 52.4% | 52.5% |
| Cc1ccc2c(n1)C(=O)C(Br)=C(C1CCCC1)C2=O | 92.4% | 94.3% | 100% | 84% | 110% | 98.4% | 83.6% | 94.4% | 101% | 52% |
| N#CSCC1CC(O)(c2ccccc2)CC(c2ccc(F)cc2)O1 (stereo not given) | 20.5% | -7.79% (active) | 50.9% | -36.8% (active) | -28.9% (active) | 29.6% | -57% (active) | 27.8% | 0.242% (active) | 16.6% |
| CCCCCOC(=O)c1c(C)[nH]c(/C=C2\N=C(c3ccc[nH]3)C=C2OC)c1C | -59.1% (active) | -74.8% (active) | -17.8% (active) | -17.8% (active) | 4.97% (active) | -20.5% (active) | -56.7% (active) | -1.61% (active) | -16.9% (active) | -88.2% (active) |
| CC1(C)COB(OCC(C)(C)COB2OCC(C)(C)CO2)OC1 | 101% | 100% | 92.2% | 108% | 107% | 87.9% | 106% | 100% | 104% | 109% |
| N#Cc1c(-c2ccccc2)cc(-c2ccccc2)n(CCCC(=O)Nc2ccccc2N)c1=O | 73.5% | 73.9% | 102% | 64.7% | 33.5% | 62.1% | 32.4% | 57.4% | 63.9% | 92.3% |
| CN1CCN(C(=O)c2ccc(NC(=O)c3cc4c(nn3)NCCN4Cc3cc(Cl)ccc3Cl)cc2)CC1 | 74.3% | 36.8% | 95.8% | 82.3% | 53.4% | 67.2% | 36.1% | 55.2% | 75.2% | 71.1% |
| CC1=C2[C@@H](CC1)[C@]1(C)O[C@@](C(C)C)(C[C@H]1OC(=O)[C@H](C)O)[C@H]2OC(=O)/C=C/c1ccccc1 | 90.7% | 84.2% | 85.9% | 80.9% | 88.9% | 55.9% | 74% | 66.9% | 66.5% | 98.8% |
| COC(=O)[C@]1(C)CCC[C@]2(C)[C@H]3C[C@H]4C(C(C)C)=C[C@]3(CC[C@H]21)[C@@H]1C(=O)CC[C@H](OCCC#N)[C@@H]14 | 84.7% | 74.3% | 106% | 95% | 94.7% | 76.6% | 89.9% | 92.2% | 81% | 85.2% |
| COc1c(B(O)O)cccc1-c1cc(C)c2c(ccc3[nH]ncc32)n1 | 78.4% | 89.7% | 74.3% | 46.3% | 71% | 41.8% | 62.6% | 75.1% | 40.9% | 93.3% |
| CCOC(=O)NC(C)C | 106% | 112% | 107% | 93.4% | 115% | 79.6% | 99.3% | 95.7% | 95.6% | 129% |
| CCOc1nc(-c2ccccc2)cc2c(O)c(C(=O)N/N=C/c3ccccc3)[nH]c(=O)c12 | 111% | 106% | 128% | 115% | 114% | 107% | 74.4% | 114% | 112% | 111% |
| O=C(CN1C(=O)S/C(=C\c2ccccc2)C1=O)Nc1ncc(Cc2ccccc2Cl)s1 | 102% | 95.7% | 95.9% | 103% | 110% | 108% | 81% | 98.6% | 107% | 113% |
| COc1ccc(C2=C(Nc3ccc(C(=O)Nc4ccccc4)cc3)C(=O)N(C)C2=O)cc1 | 88.7% | 95.2% | 88.7% | 72.2% | 108% | 117% | 59.9% | 78.2% | 105% | 105% |
| Nc1nc2ccccc2c2c(=O)c3cccc(Cl)c3sc12 | 80.3% | 94.4% | 89.1% | 81.8% | 61.5% | 101% | 93.3% | 76.8% | 96.2% | 57.2% |
| COc1ccc(Nc2nc(-c3cc(O)c(C)c(C)c3O)cs2)cc1 | 78.1% | 96.3% | 90.9% | 69.9% | 39% | 90.5% | 34.8% | 58% | 102% | 115% |
| CN1C(=O)/C(=C\c2c(Cl)cccc2Cl)c2ccccc21 | 90.7% | 100% | 96.5% | 86.5% | 103% | 83.4% | 83.3% | 88% | 84.3% | 113% |
| CC/C(=C(/c1ccc(Cl)cc1)c1ccc(OCCN(C)C)cc1)c1ccc(Cl)cc1 | 73.5% | 87.5% | 83.6% | 78.5% | 37.3% | 83.7% | 70.3% | 61.2% | 66.3% | -16.1% (active) |
| O=C(Nc1ccccc1O)c1ccc(CNC(=O)c2sccc2Nc2ccnc(C(F)(F)F)c2)cc1 | 51.7% | 54.8% | 51% | 65.6% | 42% | 20.9% | 7.48% (active) | 66.5% | 60.4% | 73.3% |
| O=c1[nH]c(Cc2nc3ccccc3s2)nc2cc(Br)ccc12 | 86.1% | 76.8% | 88.8% | 37.6% | 53.3% | 84.9% | 58.7% | 61% | 68% | 88.3% |
| CCCNC(=O)Nc1ccc2cc3ccc(NC(=O)NCCC)cc3nc2c1 | 86.4% | 90.7% | 100% | 81.8% | 104% | 79.2% | 79% | 95.9% | 82.3% | 99.3% |
| Cc1cc(N2CCN(CCNc3ccnc4cc(Cl)ccc34)CC2)nc(N2CCOCC2)n1 | 42.8% | 79.5% | 74.9% | 81.4% | 64.6% | 47.7% | 76.5% | 71.4% | 74% | 11.6% |
| Cc1ccc(C)n1-c1ccccc1-n1c(C)ccc1C | 107% | 97.8% | 99.9% | 112% | 105% | 92.4% | 96.5% | 101% | 101% | 114% |
| O=C(CN1C(=O)S/C(=C\C(Cl)=C\c2ccccc2)C1=O)NCCc1ccc(O)cc1 | 40.2% | 60.1% | 75.2% | 43% | 45.7% | 15.6% | -6.49% (active) | 48.8% | -17.9% (active) | 13.7% |
| CNC(=O)c1ccccc1Oc1nc(Nc2cc(OC)c(OC)c(OC)c2)ncc1Br | 55.2% | 21.8% | 58.5% | 49.7% | 43.9% | 60.6% | 53.9% | 46.4% | 48.9% | -12.6% (active) |
| CC(C)c1ccc(-n2c(=S)[nH]c3sc4cc(O)ccc4c3c2=O)cc1 | 98.6% | 92.5% | 90.4% | 102% | 101% | 80.2% | 99.9% | 106% | 103% | 102% |

— PubChem BioAssay (NCI)
